# Data as given in PubChem BioAssay (NCATS).
# Results filed as inconclusive are left out. Active and inactive are the calls of the source. The call rests on the fitted dose curve; in most records, active means well fitted curve in the direction sought with a large enough effect; inconclusive means small, poorly fitted or top-dose-only effect, or another doubt; inactive means no such curve, though single readings can be large; an effect the other way counts as inactive or inconclusive.
# How the values were obtained:
# [1] = biological target: Pyruvate kinase (Leishmania mexicana) (UniProt Q27686); assay: qHTS Validation Assay for Inhibitors of Leishmania Mexicana Pyruvate Kinase (AID 945)
# In short: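 Purified LmPYK (E451W mutant, 0.2 nM) was incubated 1 h at room temperature with 0.5 mM PEP and 0.1 mM ADP in 50 mM imidazole pH 7.2, 50 mM KCl, 7 mM MgCl2; ATP formed was read by PKLight luminescence, normalized to DMSO wells.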
# [2] = MultiTox-Fluor Cytotoxicity Assay - LYMP1-001 - Dead Cells (AID 946)
# In short: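 LYMP1-001 lymphoblastoid cells (2500/well) treated 16 h at 37 C. Dead-cell protease cleavage of bis-AAF-R110 read at Ex/Em 485/520. Normalized to DMSO and 15 uM tetraoctylammonium bromide; AC50 from Hill fits.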
# [3] = Cell Viability - LYMP1-002 - Assay at 16 hr (AID 948)
# In short: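 LYMP1-002 human lymphoblastoid cells, 2500/well; 5 hr 37 C; cpd 16 hr 37 C; CellTiter-Glo 30 min RT; luminescence (ATP). Concentration-response, Hill-fit AC50. Pos ctrl tetraoctylammonium bromide.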
# [4] = MultiTox-Fluor Cytotoxicity Assay - LYMP1-002 - Live Cells (AID 955)
# In short: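 After 16 h compound exposure at 37 C, live LYMP1-002 lymphoblastoid cells (2500/well) were quantified by cleavage of cell-permeant GF-AFC substrate, read at 405/510 nm after 60 min. Concentration-response fitted with Hill equation for AC50.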
# [5] = MultiTox-Fluor Cytotoxicity Assay - LYMP1-003 - Dead Cells (AID 961); further: nearly all actives have a fitted effect of over 70% in size
# In short: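 LYMP1-003 human lymphoblastoid cells (2500/well) exposed to compound 16 h at 37 C in complete medium; dead-cell protease read with bis-AAF-R110 fluorescence (Ex/Em 485/520) after 60 min at room temperature. Normalized to DMSO and 15 uM tetraoctylammonium bromide; AC50 from Hill fit.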
# [6] = MultiTox-Fluor Cytotoxicity Assay - LYMP1-003 - Live Cells (AID 962);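 further: cytotoxic hits lower the live-cell protease signal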
# In short: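 Live-cell protease activity (GF-AFC substrate, 405/510 nm, 60 min at room temperature) after 16 h, 37 C compound exposure of human lymphoblastoid LYMP1-003 cells; concentration-response fitted to the Hill equation for AC50.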
# [7] = Cell Viability - LYMP1-003 - Assay at 24 hr (AID 963)
# In short: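 Concentration-response qHTS: ATP loss measured by CellTiter-Glo luminescence after 24 h compound exposure at 37 C. Cells were LYMP1-003 human lymphoblastoid, 2500 per well. AC50 derived via standard Hill equation modeling.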
# [8] = MultiTox-Fluor Cytotoxicity Assay - LYMP1-001 - Live Cells (AID 947)
# [9] = MultiTox-Fluor Cytotoxicity Assay - LYMP1-002 - Dead Cells (AID 960); further: nearly all actives have a fitted effect of over 60% in size
# In short: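 Dead-cell fluorescence (Ex/Em 485/520) after 16 h compound exposure at 37 C of LYMP1-002 lymphoblastoid cells in complete medium; AC50 by Hill equation, with data scaled between DMSO and 15 uM tetraoctylammonium bromide.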
# Chain of Pyruvate kinase (Leishmania mexicana) (Q27686 2-499 E452W): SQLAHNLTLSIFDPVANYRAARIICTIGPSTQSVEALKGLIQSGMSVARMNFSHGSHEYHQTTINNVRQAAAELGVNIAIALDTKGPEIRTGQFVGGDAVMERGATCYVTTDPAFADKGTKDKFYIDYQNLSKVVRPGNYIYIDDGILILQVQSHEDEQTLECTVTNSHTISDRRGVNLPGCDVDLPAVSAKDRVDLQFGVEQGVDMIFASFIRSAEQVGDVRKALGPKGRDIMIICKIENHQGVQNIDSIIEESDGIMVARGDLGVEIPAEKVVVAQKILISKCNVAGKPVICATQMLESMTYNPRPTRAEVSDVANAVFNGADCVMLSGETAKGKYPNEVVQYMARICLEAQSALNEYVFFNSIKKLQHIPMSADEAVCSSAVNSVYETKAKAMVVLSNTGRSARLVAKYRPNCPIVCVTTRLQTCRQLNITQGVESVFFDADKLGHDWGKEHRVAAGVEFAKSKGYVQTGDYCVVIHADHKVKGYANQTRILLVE
smiles,measurement,setting,value
Nc1ccc(S(=O)(=O)Nc2ccnn2-c2ccccc2)cc1,outcome,[1],inactive
Cc1cn[nH]c1,outcome,[1],inactive
NNCCc1ccccc1,outcome,[1],inactive
N=c1nc(N2CCCCC2)cc(N)n1O,outcome,[1],inactive
CCCC(CCC)C(=O)O,outcome,[1],inactive
same,outcome,[2],inactive
same,outcome,[3],inactive
same,outcome,[4],inactive
same,outcome,[5],inactive
same,outcome,[6],inactive
same,outcome,[7],inactive
C1COC(NC(C2CC2)C2CC2)=N1,outcome,[1],inactive
O=C1CCc2cc(OCCCCc3nnnn3C3CCCCC3)ccc2N1,outcome,[1],inactive
Clc1cccc(Cl)c1NC1=NCCN1,outcome,[1],inactive
CCOC(=O)N1CCC(=C2c3ccc(Cl)cc3CCc3cccnc32)CC1,outcome,[1],inactive
C[C@]12CCC(=O)C=C1CC[C@@H]1[C@@H]2[C@@H](O)C[C@@]2(C)[C@H]1CC[C@]2(O)C(=O)CO,outcome,[1],inactive
Nc1nc2c(ncn2COCCO)c(=O)[nH]1,outcome,[1],inactive
N[C@@H]1CONC1=O,outcome,[1],inactive
CN1CCN(CCCN2c3ccccc3Sc3ccc(C(F)(F)F)cc32)CC1,outcome,[1],inactive
OC(CN1CCC(Cc2ccc(F)cc2)CC1)c1ccc(Cl)cc1 (configuration not stated),outcome,[1],inactive
O=c1[nH]cnc2[nH]ncc12,outcome,[1],inactive
same,outcome,[2],inactive
same,outcome,[8],inactive
same,outcome,[3],inactive
same,outcome,[4],inactive
same,outcome,[9],inactive
same,outcome,[5],inactive
same,outcome,[6],inactive
same,outcome,[7],inactive
NC(N)=NC(=O)c1nc(Cl)c(N)nc1N,outcome,[1],inactive
same,outcome,[2],inactive
same,outcome,[8],inactive
same,outcome,[3],inactive
same,outcome,[4],inactive
same,outcome,[9],inactive
same,outcome,[5],inactive
same,outcome,[6],inactive
same,outcome,[7],inactive
NC(=O)c1cnccn1,outcome,[1],inactive
same,outcome,[2],inactive
same,outcome,[8],inactive
same,outcome,[3],inactive
same,outcome,[4],inactive
same,outcome,[9],inactive
same,outcome,[5],inactive
same,outcome,[6],inactive
same,outcome,[7],inactive
